A selection: hits, their analogues and other compounds. The true share with any hit is near 7.3%.
p53 reactivator = mutant p53 re-activation in reporter cells | H1299 p53-A138V BP100-luciferase reporter, luminescence, 24 h | Potency, µM (highest dose often 92.2 µM), for inactives: at the highest dose activity change, positive = activation, usual class: activators | 320,000 compounds, 0.063% hits | AID 504706; also: % of control where 0% means no effect; nearly all actives have a fitted effect of over 45% in size
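H1299 (p53-null), stable ts p53-A138V + BP100-Luc; 1000 cells/well, Opti-MEM/10% FBS; cpd 4 pt, 1:5; 24 h, 37 deg C, 5% CO2; detection reagent 10 min RT; luminescence.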
NPC1 prom act = activators of NPC1 promoter. Huh7 NPC1 promoter luciferase reporter, 24 h. AID 485313. Potency, µM (highest dose often 9.22 µM), for inactives: top-dose activation, usual class: activators. 320,000 compounds, 2.4% hits; also: % of control where 0% means no effect; nearly all actives have a fitted effect of over 60% in size
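Luminescence read-out of NPC1 promoter-driven luciferase in stably transfected Huh7 cells; compounds delivered in DMSO and left 24 h at 37C, 5% CO2, qHTS titration format.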
ELG1 genotox = genotoxicity induction in ELG1-luciferase HEK293T cells | AID 504466 | 330,000 compounds, 1.3% hits | Potency, µM (top dose mostly 46 µM), without a hit: at the highest dose activity change, positive = activation, most hits filed as activators | HEK293T ELG1-luciferase reporter, luminescence, 16 h; also: % of control where 0% means no effect; nearly all actives have a fitted effect of over 60% in size
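ELG1-luciferase HEK293T cells, 2,000/well; compound pinned in; 16 hr, 37 °C, 5% CO2; ONE-Glo, 30 min RT; luminescence on CCD imager.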
Rab9 prom act = Rab9 promoter activation; 320,000 compounds, 2.8% hits; Huh7 Rab9 promoter-luciferase reporter, luminescence, 24 h; Potency, µM (doses to about 9.22 µM), without a hit: at the highest dose activation, negative = inhibition, most hits filed as activators; also: % of control where 0% means no effect; nearly all actives have a fitted effect of over 60% in size
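Cells were plated at 1500 per well in reduced-serum medium with 10% FBS and left 2 h. Compound in DMSO was then added for 24 h at 37 °C. Reporter signal was read by luminescence after 10 min with luciferase detection reagent.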
SMN2 splice up = increases expression of the SMN2 splice variant; HEK293 SMN2-luciferase splicing reporter, luminescence, 30-36 h; Potency, µM (highest dose often 46.1 µM), for the others: at the top dose activity change, positive = activation, actives largely listed as activators; AID 1458; 210,000 compounds, 2.8% hits; also: % of control where 0% means no effect; nearly all actives have a fitted effect of over 55% in size
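HEK293 cells carry an SMN2 minigene-luciferase reporter in which exon 7 inclusion puts luciferase in frame. Cells were seeded at 2000 cells/well, attached for 10-12 hours, then exposed to compounds for 30-36 hours at 37C before ONE-Glo luminescence.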
FLuc counter = firefly luciferase modulation, counter-screen for miR-21 project. 360,000 compounds, 6.9% hits. Potency, µM (top dose mostly 57.5 µM), inactives show at the highest dose activity change, negative = inhibition, usual class: inhibitors. AID 588342. purified FLuc, Km substrates, luminescence inhibition. P08659;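 also: plate controls were vehicle for no effect and reference inhibitor for full effect; nearly all actives have a fitted effect of over 55% in size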
Target sequence (P08659 whole entry, looked up): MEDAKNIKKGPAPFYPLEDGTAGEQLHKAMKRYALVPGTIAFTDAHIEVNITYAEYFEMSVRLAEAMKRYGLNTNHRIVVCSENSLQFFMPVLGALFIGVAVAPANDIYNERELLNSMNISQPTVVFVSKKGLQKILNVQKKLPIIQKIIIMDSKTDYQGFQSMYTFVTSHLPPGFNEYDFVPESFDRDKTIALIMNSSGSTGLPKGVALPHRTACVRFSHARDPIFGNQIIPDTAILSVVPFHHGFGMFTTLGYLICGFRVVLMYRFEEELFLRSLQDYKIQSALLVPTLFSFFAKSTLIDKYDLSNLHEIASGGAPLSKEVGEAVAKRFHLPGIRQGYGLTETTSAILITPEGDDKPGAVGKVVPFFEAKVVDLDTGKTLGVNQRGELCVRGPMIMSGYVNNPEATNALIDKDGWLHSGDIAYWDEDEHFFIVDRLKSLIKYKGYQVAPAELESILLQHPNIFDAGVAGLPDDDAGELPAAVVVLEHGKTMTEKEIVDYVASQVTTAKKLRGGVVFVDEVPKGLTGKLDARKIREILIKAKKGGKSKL
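Purified P. pyralis luciferase (10nM final) with 10uM D-luciferin and 10uM ATP (Km levels) in 50mM Tris acetate pH 7.5, 10mM Mg acetate, 0.01% Tween-20, 0.05% BSA; qHTS 6-point titration, ~60 µM downward; luminescence read.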
Active calls of the source: *; [ ] = another dose, or the depositor's remark. Calls follow the shape of the dose curve; as a rule, active = well fitted curve in the direction sought with a large enough effect; inconclusive = small, poorly fitted or top-dose-only effect, or another doubt; inactive = no such curve, though single readings can be large; an effect the other way counts as inactive or inconclusive. Potency is read from the fitted curve at half-maximal effect.

What do the screens show for `CSc1ccc(CCNC(=O)c2ccc(-c3nc(COc4ccccc4)c(C)o3)cc2)cc1`?
FLuc counter: 1%

What do the screens show for `CCc1ccc(OCc2nnc(SCC(=O)NC3CCCCC3)o2)cc1`?
p53 reactivator: 8%; NPC1 prom act: -1%; ELG1 genotox: 2%; Rab9 prom act: 1%; FLuc counter: 11µM*

Results for c1coc(-c2nnc(SCc3cn4ccccc4n3)o2)c1 ?
p53 reactivator: 8%; NPC1 prom act: 0%; ELG1 genotox: 2%; Rab9 prom act: 2%; SMN2 splice up: -1%; FLuc counter: -1%

What do the screens show for `CN(C)/C=C/c1oc2ccc(O)cc2c1[N+](=O)[O-]`?
p53 reactivator: 4%; NPC1 prom act: 26%; ELG1 genotox: inconclusive; Rab9 prom act: 3.2µM*; SMN2 splice up: 20%; FLuc counter: inconclusive

What do the screens show for `CN1CCN(c2ccc(NC(=O)c3cccc(OCc4ccccc4)c3)cc2)CC1`?
p53 reactivator: inconclusive; NPC1 prom act: 19%; ELG1 genotox: 30%; Rab9 prom act: 20%; SMN2 splice up: -14%; FLuc counter: 7.6µM*

What do the screens show for `CC(=O)Nc1ccc2oc(-c3ccccc3)nc2c1`?
p53 reactivator: 16%; NPC1 prom act: 1.3µM*; ELG1 genotox: inconclusive; Rab9 prom act: 2.5µM*; SMN2 splice up: 10µM*; FLuc counter: 7.6µM*

What do the screens show for `Oc1ccc(Nc2nc(-c3cccs3)cs2)cc1`?
p53 reactivator: 12%; NPC1 prom act: -2%; ELG1 genotox: 4%; Rab9 prom act: -4%; SMN2 splice up: 18%; FLuc counter: inconclusive

Results for Cc1cccc(C(=O)N/N=C/c2ccc(OC3CSC3)cc2)c1 ?
p53 reactivator: -15%; NPC1 prom act: 12%; ELG1 genotox: 12%; Rab9 prom act: 2%; SMN2 splice up: -2%; FLuc counter: 11µM*

What do the screens show for `COc1ccccc1NC(=O)c1cc2cc(Br)ccc2oc1=N`?
p53 reactivator: 7%; NPC1 prom act: 26%; ELG1 genotox: 2%; Rab9 prom act: -1%[1.84 µM]; FLuc counter: 4.8µM*

Results for N=C(N)c1ccc(/C=C\c2ccc(C(=N)N)cc2)cc1 ?
SMN2 splice up: -1%[9.22 µM]

How did O=C(Cc1ccccc1)NC(=S)Nc1ccc2oc(-c3ccccc3)nc2c1 do in these assays?
p53 reactivator: inconclusive; NPC1 prom act: inconclusive; ELG1 genotox: inconclusive; Rab9 prom act: inconclusive; SMN2 splice up: 11µM*; FLuc counter: inconclusive

What do the screens show for `CCNc1ncc2nc(-c3ccc(Cl)cc3)c(=O)n(-c3ccccc3)c2n1`?
SMN2 splice up: 3%

Results for Cc1noc(C)c1C(=O)N1CCC2(CC1)CN(c1ncccn1)C2 ?
SMN2 splice up: 1%

How did Cc1csc2ncc(C(=O)NCCc3ccccc3)c(=O)n12 do in these assays?
p53 reactivator: 10%; NPC1 prom act: inconclusive; ELG1 genotox: 21µM*; Rab9 prom act: inconclusive; SMN2 splice up: inconclusive; FLuc counter: inconclusive

How did CC(C)(Oc1ccc(Cl)cc1)C(=O)Nc1ccc2oc(=O)ccc2c1 do in these assays?
p53 reactivator: -12%; NPC1 prom act: 2%; ELG1 genotox: -3%; Rab9 prom act: -2%; FLuc counter: 1%

Results for Cc1ccc(-c2nnc(SCc3ccccc3)o2)cc1 ?
FLuc counter: 4.8µM*

Results for COc1ccc(N=Nc2nc3ccc(Br)cc3n2C)cc1 ?
p53 reactivator: inconclusive; NPC1 prom act: 2.8µM*; ELG1 genotox: 13%; Rab9 prom act: 2.5µM*; SMN2 splice up: inconclusive; FLuc counter: 0.38µM*

How did NC(N)=N[C@H](CC(=O)O)c1ccccc1 do in these assays?
SMN2 splice up: -15%[9.22 µM]

What do the screens show for `CN(c1ccccc1C(=O)Nc1ccc2c(c1)OCO2)S(C)(=O)=O`?
p53 reactivator: 15%; NPC1 prom act: -2%; ELG1 genotox: 1%; Rab9 prom act: -3%; SMN2 splice up: -4%; FLuc counter: -5%

How did COc1cc(OC)c(NC(=O)CSC2=Nc3ccccc3N=C(c3ccc(F)cc3)C2)cc1Cl do in these assays?
FLuc counter: 0%

Results for CN(C)c1ccc(/C=C/c2nc3ccccc3s2)cc1 ?
p53 reactivator: -8%; NPC1 prom act: 0%; ELG1 genotox: -4%; Rab9 prom act: inconclusive; SMN2 splice up: -79%; FLuc counter: 0.11µM*

How did CC(C)CC(=O)Nc1nc2nc(-c3ccccc3)cc(=O)n2[nH]1 do in these assays?
SMN2 splice up: -2%; FLuc counter: inconclusive

Results for COC(=O)C1=C(C(=O)OC)[C@@H]2N(C)c3ccc(OC)cc3[C@@]23C[C@@H](C(=O)OC)N(C(C)=O)C3=N1 ?
SMN2 splice up: 10%[9.22 µM]

Results for CC(C)(C)OC(=O)n1cc(/C=N/NC(=O)c2ccco2)c2ccccc21 ?
p53 reactivator: inconclusive; NPC1 prom act: 22%; ELG1 genotox: 8%; Rab9 prom act: 17%; FLuc counter: 9.5µM*

Results for COC(=O)c1c(NC(=O)c2ccc(C)cc2)csc1C ?
p53 reactivator: 2%; NPC1 prom act: -5%; ELG1 genotox: 0%; Rab9 prom act: -2%; FLuc counter: 11µM*

What do the screens show for `COc1ccc2cc3c(N)c(C(=O)NCc4ccco4)sc3nc2c1`?
p53 reactivator: -4%; NPC1 prom act: inconclusive; ELG1 genotox: 15%; Rab9 prom act: 2µM*; SMN2 splice up: 13µM*; FLuc counter: 6µM*

Results for NC(=O)c1c(NC(=O)c2ccccc2)sc2c1CCN(Cc1ccccc1)C2 ?
NPC1 prom act: 3%; ELG1 genotox: 13%; Rab9 prom act: 20%; FLuc counter: -2%

Screening results deposited in PubChem by National Center for Advancing Translational Sciences (NCATS).
